From PubChem BioAssay AID1006 (Sanford-Burnham Center for Chemical Genomics, 2008)
In all, about 200,000 compounds went through this assay and about 3,000 (1.5%) were called active. Shown is part of a subset that was picked to be rich in actives. Values without a mark were called inactive.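 Rule for the calls: active = inhibition above about 50% when tested at 10 µM (limit read from the data); inactive = the rest.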

Biological target: Luciferin 4-monooxygenase (Photinus pyralis) (UniProt P08659)
Assay: firefly luciferase enzyme inhibitors, primary screen, artefact control for luciferase-based inhibitor screens, biochemical, luminescence, ATPLite (AID 1006)
Settings: 10 min, at 10 µM, stronger effect = higher value

Sequence of Luciferin 4-monooxygenase (Photinus pyralis) (P08659 whole entry, looked up): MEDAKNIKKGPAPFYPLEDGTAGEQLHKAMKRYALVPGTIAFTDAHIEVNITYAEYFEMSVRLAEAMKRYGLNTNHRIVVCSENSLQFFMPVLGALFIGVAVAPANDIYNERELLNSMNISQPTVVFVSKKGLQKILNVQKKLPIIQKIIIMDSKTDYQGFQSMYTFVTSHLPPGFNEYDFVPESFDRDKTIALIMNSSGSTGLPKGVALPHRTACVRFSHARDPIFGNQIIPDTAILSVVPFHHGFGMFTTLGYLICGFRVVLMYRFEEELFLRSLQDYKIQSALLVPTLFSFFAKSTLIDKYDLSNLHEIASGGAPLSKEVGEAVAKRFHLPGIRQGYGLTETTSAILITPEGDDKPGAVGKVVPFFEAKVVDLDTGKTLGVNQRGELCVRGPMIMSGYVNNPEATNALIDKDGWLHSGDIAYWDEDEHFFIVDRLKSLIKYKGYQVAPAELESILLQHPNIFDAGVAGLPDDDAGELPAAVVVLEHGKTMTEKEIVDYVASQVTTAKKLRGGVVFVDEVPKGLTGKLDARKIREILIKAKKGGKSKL

Row | Structure (SMILES) | inhibition
1 | CSc1ccccc1NC(=O)CN(C)CC(=O)Nc1ccc(Cl)cc1[N+](=O)[O-] | 1.5%
2 | CC(=O)Nc1ccc(S(=O)(=O)NCC(=O)OCc2cc(=O)oc3ccc4ccccc4c23)cc1 | -3.3%
3 | COc1ccc(/C=C/C(=O)N2CCCC2)cc1OC | 5.6%
4 | COc1ccc(/C=C/C(=O)Nc2ccc3c(c2)OCCO3)cc1OC | 10.1%
5 | CCc1ccc(Oc2nc([N+](=O)[O-])nn2C)cc1 | -9.5%
6 | CCC1C/C(=C/c2cccs2)C(=O)/C(=C/c2cccs2)C1 (configuration not stated) | -5.8%
7 | C=CCN(c1ccc(C(=O)Nc2cc(C)cc(C)c2)cc1)S(C)(=O)=O | -2.7%
8 | S=c1[nH]nc(/C=C/c2ccccc2)o1 | 7.5%
9 | COc1ccc(/C=N/NC(=O)c2ccccc2)cc1OS(=O)(=O)c1ccccc1 | -2.1%
10 | CC(=O)Nc1ccn(Cc2c(F)cccc2Cl)n1 | -2.9%
11 | CCNc1nc(-c2cc3ccccc3o2)cs1 | 64.9% (active)
12 | O=C(NC(Cc1c[nH]c2ccccc12)C(=O)O)/C(=C/c1ccco1)NC(=O)c1ccccc1 (configuration not stated) | -0.6%
13 | CCOc1ccc(-c2n[nH]c(C)c2-c2ccccn2)c(O)c1 | -3.7%
14 | COc1ccc2[nH]c(=O)c(-c3noc(-c4ccc(F)cc4)n3)cc2c1 | -1.9%
15 | Cc1ccc(/C=C/C(=O)Nc2cc(S(=O)(=O)N3CCCCCC3)ccc2OCC(F)(F)F)o1 | -5.3%
16 | C[C@@H]1CC[C@]2(O[C@@H](CCO)C[C@H](O)[C@H]2O)O1 | -2.6%
17 | Cc1cccc2cc3c(N)c(C(=O)N4CCCc5ccccc54)sc3nc12 | -1.8%
18 | CN(C)C=NC(=O)c1cccn1-c1ncc(C(F)(F)F)cc1Cl | -1.5%
19 | CCCCn1c(=O)c(C(C)=O)c(O)c2ccccc21 | -1.3%
20 | COC(=O)c1ccc(-c2noc(CN(Cc3ccccn3)CC3CCCO3)n2)cc1 (configuration not stated) | 4.4%
21 | Cc1nn2cc(-c3ccc(Cl)cc3)cnc2c1Br | 7.5%
22 | O=C(Cn1c(N2CCN(C/C=C/c3ccccc3)CC2)nc2ccccc21)c1ccccc1 | -2.2%
23 | Cc1cccc(N2C(=O)c3cccnc3C2=O)c1 | 68.5% (active)
24 | Cn1c(N)cc(-c2ccc(F)cc2)c(C#N)c1=O | -3.4%
25 | C/C(=N\Nc1ncc(Cl)cc1Cl)c1ccc(S(=O)(=O)NCc2ccco2)cc1 | 2%
26 | N=c1c2c(-c3ccccc3)c(-c3ccccc3)n(Cc3ccccc3)c2ncn1CCCO | -2.7%

Row | Structure (SMILES) | inhibition
27 | COc1ccccc1-n1ccnc1SCC(=O)NC(C)(C)C | -7.3%
28 | COc1cc(OC)cc(-c2nc(=S)n3ccsc3n2)c1 | -2.1%
29 | O=[N+]([O-])c1ccc2oc(-c3cccc(O)c3)nc2c1 | 53.2% (active)
30 | CC(C)C(NC(=O)C1CCC(C(C)(C)C)CC1)C(=O)NCCCN1CCCCC1 (configuration not stated) | -3%
31 | O=C(/C=C/c1ccccc1)c1ccoc1 | 14%
32 | Cc1ccc(C)c(N2C(=O)CS/C2=N\NC(=O)c2ccccc2Cl)c1 | -0.5%
33 | O=C(Nc1cccc(Cl)c1N1CCOCC1)c1ccc2c(c1)OCCO2 | -0.6%
34 | O=C(NCCc1ccccn1)c1cc(-c2ccc(Cl)cc2)nc2ccccc12 | 1.6%
35 | O=C(Nc1ccn(Cc2ccccc2)n1)c1cccc(F)c1 | 64.2% (active)
36 | Cc1cccc(OCC(=O)Nc2ccccc2F)c1 | 6.3%
37 | O=C(CC(=O)N/N=C\c1cccc(Cl)c1Cl)NCc1ccccc1 | -7.3%
38 | N/C(=N\OC(=O)CCc1ccccc1)c1ccc(Cl)cc1 | 0.8%
39 | COc1ccc(C2=NN(c3nc4ccccc4s3)C(=O)C2)cc1 | 59.7% (active)
40 | COc1ccc(NC(=O)c2ccc(C#CC(C)(C)O)cc2)cc1 | 5.6%
41 | Cc1cc(C(=O)Cn2cnc3cc([N+](=O)[O-])ccc3c2=O)c(C)n1CC1CCCO1 (configuration not stated) | 1.6%
42 | COc1ccc(C(=O)COC(=O)c2ccc3ccccc3n2)cc1 | 19.4%
43 | CC(=O)Nc1cccc(-c2nc3ccccc3s2)c1C | 52% (active)
44 | Brc1ccc(-c2csc(N/N=C/c3ccc4c(c3)OCO4)n2)cc1 | -0.1%
45 | CCOC(=O)c1c(C)[nH]c(C2=NNC(=NC(C)COC)SC2)c1C (configuration not stated) | 56.5% (active)
46 | CCc1ccc(-c2cc(C(=O)NN3CCN(C)CC3)c3ccccc3n2)cc1 | 63% (active)
47 | O=c1c2c(nc3n1CCCCC3)sc1c(O)cccc12 | 60.4% (active)
48 | Cc1nc2cc(NC(=O)NCc3ccccc3)ccc2o1 | 12%
49 | COc1ccc(C(=O)NC2CCN(C(=S)Nc3ccccc3)CC2)cc1 | -7.5%
50 | O=C(Nc1cccnc1)c1cccc(S(=O)(=O)N2CCCC2)c1 | -1.1%
51 | CCN(CC)S(=O)(=O)c1cc(C(=O)Nc2ccccn2)ccc1C | 58% (active)
52 | CCS(=O)(=O)C1=NSC2=NC(=O)/C(=C\c3cc(C)n(-c4cccc(OC)c4)c3C)C(=N)N21 | 12.2%

Row | Structure (SMILES) | inhibition
53 | COCc1nnc(NC(=O)c2ccc3c(c2)OCO3)s1 | 58.9% (active)
54 | C/C(=N/NC(=O)CSc1ccccn1)c1ccc([N+](=O)[O-])cc1 | -6.6%
55 | Cc1cccc(NC(=O)/C=C/c2ccc3c(c2)OCO3)n1 | 89.3% (active)
56 | CCOc1ccc(Nc2nc(Cl)nc(N3CCN(c4ccc(OC)cc4)CC3)n2)cc1 | -4.4%
57 | COc1ccc(C(=O)Nc2ccccc2C(=O)N/N=C/c2ccc(O)c(OC)c2)cc1 | 98.3% (active)
58 | Cc1cccc(C)c1NC(=O)C1(C)c2cccc[n+]2CC(=O)N1Cc1cccs1 (configuration not stated) | 0.5%
59 | COc1ccc(-n2nnnc2-c2nc3ccccc3s2)cc1 | 73.2% (active)
60 | c1c2c(cc3sc(N4CCCCC4)nc13)OCCO2 | 92.9% (active)
61 | CCOc1ccc2nc(NCCNC(=O)C(C)(C)C)c(C)cc2c1 | -2.6%
62 | CCOC(=O)C(C)Sc1nc2ccccc2c(=O)n1CC1CCCCC1 (configuration not stated) | 1.4%
63 | CC(=O)c1sc(NC(=O)c2ccc(C)cc2)nc1C | 68.8% (active)
64 | O=C(O)Cc1sc(-c2ccccc2)nc1-c1cccs1 | 6.8%
65 | Cc1ccc2nc(COc3ccc(N(C)S(=O)(=O)c4ccccc4)cc3)cc(=O)n2c1 | -4.2%
66 | COc1ccc(C2=NN(c3ccccc3)C(c3cccs3)C2)cc1 (configuration not stated) | 5.5%
67 | CC(=O)Oc1ccc(C(=O)Nc2nccs2)cc1 | 54.1% (active)
68 | CC(=O)c1sc(N/N=C\c2ccc(C)cc2)nc1C | -5.2%
69 | CN1C(=O)/C(=C\c2cc(Br)cs2)c2ccccc21 | 32.4%
70 | Cc1cc(C)n2nc(C(=O)N(C)C(c3ccccc3)c3ccccc3)nc2n1 | -7%
71 | COc1cc(COCC(O)CN2CCN(Cc3ccc4c(c3)OCO4)CC2)cc(OC)c1OC (configuration not stated) | -5%
72 | COc1cc(/C=N/NC(=O)c2cc(C)n(-c3ccc(F)cc3)c2C)cc(OC)c1O | 5.2%
73 | Cc1ccnc(Nc2nc3ccccc3s2)n1 | 34.9%
74 | COc1cc(OC)c(C2=NOC(C(=O)Nc3c(C)n(C)n(-c4ccccc4)c3=O)C2)cc1Cl (configuration not stated) | -5.5%
75 | COc1ccccc1N=Cc1c(O)c2ccccc2oc1=O | 95.4% (active)
76 | Cn1c(-c2ccccc2)c[n+]2c1CCCCC2 | -4.6%
77 | CC(C)CC(=O)NC(=S)NCc1ccccc1 | -3.5%
78 | O=C(O)Cc1sc(-c2ccc(C(=O)O)cc2)nc1-c1ccccc1 | -4.9%

Row | Structure (SMILES) | inhibition
79 | COc1ccc(F)c(-c2nc(CN3CCC(c4ccccc4)CC3)c(C)o2)c1 | 0.5%
80 | N#CC1(C#N)C(C(=O)C23CC4CC(CC(C4)C2)C3)C12CCOCC2 (configuration not stated) | -9.2%
81 | Cc1ccc(-c2cc(C(=O)NCc3cn(C)nc3C)c3cc(Br)ccc3n2)cc1 | 10.9%
82 | CCN(CC)C(=O)c1ccc(O)c(OC)c1 | -4%
83 | FC(F)(F)c1nc2ccccc2nc1N/N=C/c1ccc(Cl)cc1 | 8.5%
84 | O=C(CSc1ccc2nnc(-c3ccccc3)n2n1)N1CCCc2ccccc21 | 4.5%
85 | Cc1cc(C)nc(/N=C2\NC(=O)CC(C(=O)O)N2c2ccc(Cl)cc2Cl)n1 (configuration not stated) | -5.6%
86 | CC(OC(=O)c1ccc2ccccc2n1)C(=O)c1ccccc1 (configuration not stated) | 81.1% (active)
87 | COCC1CCCN(Cc2nc(-c3ccc4c(c3)OCO4)no2)C1 (configuration not stated) | 0.8%
88 | CCCCOc1ccc(N(CC(=O)NC(C)C)C(=O)CCC(=O)Nc2ccccn2)cc1 | -9.9%
89 | Cc1cc(C)nc(NC(=O)c2cccc([N+](=O)[O-])c2)c1 | 0.2%
90 | COc1cccc(/C=N/NC(=O)c2cccc([N+](=O)[O-])c2)c1OS(=O)(=O)c1ccc(C)cc1 | -9.9%
91 | Cc1ccnc2nc(C(=O)OCC(=O)N(CC(C)C)CC(C)C)nn12 | -5.4%
92 | Cc1cc(F)ccc1S(=O)(=O)N1CCCOC1CNC(=O)C(=O)NCCC1=CCCCC1 (configuration not stated) | -3.9%
93 | Cc1cc(N/N=C/c2ccccc2F)c2ccccc2n1 | -7.5%
94 | C/C(=N/N1CCN(Cc2cccc3ccccc23)CC1)c1cccnc1 | -5.7%
95 | COc1ccc(C(=O)Nc2ccc3c(c2)OCO3)cc1OC | 28.8%
96 | CCOc1ccc(OCc2cccc(C(=O)N(CC)CC)c2)cc1 | 68% (active)
97 | CCC(C)c1ccc(NC(=S)NCc2ccccn2)cc1 (configuration not stated) | -3.2%
98 | Cc1cccc(NC(=S)N2CCC(O)CC2)c1C | -0.2%
99 | CS(=O)(=O)c1ccc2c(c1)SC1=NC(=O)/C(=C/c3ccco3)C(=N)N12 | 13.2%
100 | O=C(C1CCCN1S(=O)(=O)c1ccc(Br)cc1)N1CCOCC1 (configuration not stated) | 0.6%
101 | Cn1cc(CCC(=O)N2CCCC(C(=O)c3ccc(C(C)(C)C)cc3)C2)cn1 (configuration not stated) | 1.3%
102 | CN(c1cccc(NC(=O)Nc2ccc(Cl)cc2)c1)S(C)(=O)=O | 50.6% (active)
